# Only some compounds are listed: those with a hit (about 4.2% of all), similar ones and a draw of the others.
# Hsp70 act: Hsp70 transcriptional activation, primary screen; HeLa Hsp70 promoter luciferase reporter, luminescence; scaled: vehicle 0, proteasome-inhibitor control 100%; activation, % at 10 µM; actives 0.04% (n = 200,000); AID 1203;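 active = activation above the mean across all tested compounds plus 3 SD, cutoff set per campaign, cut at about 5.5% in these data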
# S1P4 antagonist: antagonists of human S1P4 receptor | O95977 | S1P4-expressing cells, antagonist mode, reporter read-out | inhibition, % at 4.98 µM | actives 0.26% (n = 220,000); in the data active = inhibition above about 29%
# Target sequence (O95977 whole entry, looked up): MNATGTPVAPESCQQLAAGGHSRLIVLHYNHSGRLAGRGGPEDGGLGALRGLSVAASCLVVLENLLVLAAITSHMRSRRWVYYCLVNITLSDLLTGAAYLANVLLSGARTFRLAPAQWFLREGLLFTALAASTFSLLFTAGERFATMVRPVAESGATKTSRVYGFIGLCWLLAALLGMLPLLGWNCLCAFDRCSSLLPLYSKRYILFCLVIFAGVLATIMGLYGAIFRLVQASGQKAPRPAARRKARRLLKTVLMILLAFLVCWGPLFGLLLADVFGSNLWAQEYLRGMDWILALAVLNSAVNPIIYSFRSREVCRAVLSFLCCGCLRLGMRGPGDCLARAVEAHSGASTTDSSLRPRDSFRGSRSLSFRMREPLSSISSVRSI
# CHOP inh: CHOP inhibition in unfolded protein response; CHO-K1 CHOP-promoter luciferase, tunicamycin-induced, 15-18 h; inhibition, % at 10 µM; actives 3.8% (n = 220,000);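 active = compounds that reduced the stress-induced luciferase reporter signal by more than about 70% of percent inhibition, limit read from the data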
# S1P4 ag: agonists of human S1P4 receptor. S1P4-expressing cell line, agonist reporter assay. actives 0.35% (n = 220,000). O95977. activation, % at 4.98 µM; in the data active = activation above about 11%
# A number is an active result; – = inactive; · = not tested or not shown; ! = a repeat was not active.
SMILES,Hsp70 act,S1P4 antagonist,CHOP inh,S1P4 ag
O=[N+]([O-])c1cc(Cl)cc(/C=N\Nc2ccccn2)c1O,–,–,93,–
O=c1cc(-c2ccccc2)nc(SCc2ccccc2F)[nH]1,–,–,–,–
CS(=O)c1ccccc1-c1nc(-c2cc(C(F)(F)F)cc(C(F)(F)F)c2)no1 (stereo unspecified),–,–,82,–
CCOC(=O)C1=C(C)NC(=S)NC1c1ccc(-c2ccc(Cl)cc2)o1 (stereo unspecified),–,–,71.8,–
CCCCc1nc(SCC(=O)Nc2nnc(CCCC)s2)n[nH]1,–,–,–,–
COc1ccc(Nc2cnn(-c3nc4ccccc4s3)c(=O)c2Cl)cc1,–,–,74.6,–
COc1ccc(C)cc1NC(=O)c1cc2ccccc2o1,–,–,71.2,–
O=C(Nc1nc(-c2ccc(S(=O)(=O)N3CCCCCC3)cc2)cs1)c1ccccc1,–,–,–,–
CC(C)Cn1c(N)c(C(=O)CSc2cc(Cl)ccc2Cl)c(=O)n(C)c1=O,–,–,96,–
Cc1ccc(Cl)cc1NC(=S)N(Cc1cccs1)C1CCCC1,–,–,81.9,–
Cc1ccc(NC2CCCCC2NS(=O)(=O)c2ccc(Cl)cc2)cc1 (stereo unspecified),–,–,91,–
Cc1ccc(NC(=O)NCC2CCN(Cc3cccc(Cl)c3)CC2)c(Cl)c1,–,–,–,–
O=C(O)[C@@H](c1ccccc1)N1Cc2ccccc2C1=O,–,–,–,–
N#C/C(=C(/O)COC(=O)CSc1ccc2ccccc2c1)c1nc2ccccc2[nH]1,–,–,92.1,–
CN(C)c1nc(Nc2ccc(Cl)cc2)nc(OCC#N)n1,–,–,72.6,–
Cc1ccc(C(=O)Nc2cc3ccccc3oc2=O)cc1,–,–,104.2,–
Cc1cc(C)cc(OCC(=O)Nc2ccccc2C(=O)NCc2ccco2)c1,–,–,–,–
O=C(CCl)Nc1cc(S(=O)(=O)N2CCCCCC2)ccc1Cl,–,–,78,–
c1ccc(-c2noc(-c3ccc4ccccc4c3)n2)nc1,–,–,93,–
Nc1cc(S(=O)(=O)C(F)(F)F)ccc1C(=O)O,–,–,–,–
Cc1ccc(-c2cc(C(=O)N/N=C/c3ccco3)n[nH]2)s1,–,–,–,–
CC1CCc2nc(NC(=O)C3COc4ccccc4O3)sc2C1 (stereo unspecified),–,–,79,–
N/C(=N\OC(=O)CCCOc1ccccc1)c1ccccn1,–,–,–,–
O=C(c1ccc(S(=O)(=O)c2cccc(Cl)c2)c([N+](=O)[O-])c1)N1CCN(c2ccccn2)CC1,–,–,–,–
CC(C)CCNC(=O)NC(=O)CSc1nnc(-c2ccccc2Br)o1,–,–,86.6,–
SMILES,Hsp70 act,S1P4 antagonist,CHOP inh,S1P4 ag
COc1ccccc1N(C(=O)CCl)c1cn(C(C)=O)c2ccccc12,·,–,–,–
Cc1ccccc1-c1nnc(NC(=O)c2ccc(N3C(=O)CCC3=O)cc2)s1,–,–,–,–
CCN(CC)S(=O)(=O)c1ccc(Cl)c(NC(=O)c2ccccc2C)c1,–,–,–,–
CCOc1cccc(C2c3c(oc4ccccc4c3=O)C(=O)N2c2ccccn2)c1 (stereo unspecified),–,–,–,–
COc1cccc(N2C(=O)C(c3ccccc3)=C(c3nc4ccccc4s3)C2NC(C)=O)c1 (stereo unspecified),–,–,–,–
CCc1ccc(NC(=O)CCc2nc3cccnc3n2Cc2ccc(OC)cc2)cc1,–,–,92,–
Cc1cc(N/N=C\c2ccccc2)nc(-c2ccccc2O)n1,–,–,–,–
Cc1ccc(N2CC(c3nc4ccccc4n3C)CC2=O)cc1C (stereo unspecified),–,–,–,–
CN(O)/C=C1\C(=O)Nc2ccccc21,–,–,–,–
CCOC(=O)c1cnc2c([N+](=O)[O-])cnn2c1C,–,–,–,–
CC1(C)CC(=O)C(C=Nc2cccnc2)=C(O)C1,–,–,–,–
O=C(Nc1nnc(-c2ccc(Cl)s2)o1)C1CC1,–,–,–,–
O=C(NCC1(c2ccccc2)CCCC1)c1ccc(Br)cc1,–,–,74.4,–
CC(OC(=O)c1cc(Cl)ccc1[N+](=O)[O-])C(=O)NC(C)c1ccc(F)cc1 (stereo unspecified),–,–,–,–
CCOc1cc(C(=O)O/N=C(\N)c2ccc([N+](=O)[O-])cc2)cc(OCC)c1OCC,–,–,79.3,–
Cc1ccc(C(C)C)c(OCC(=O)N/N=C/c2cccn2C)c1,·,–,95.9,–
COc1ccc(-c2nnc(SCC(=O)N3CCCCC3)o2)c(OC)c1,–,–,–,–
O=C(O)c1ccc(C[n+]2c(-c3ccccc3)csc2Nc2ccccc2)cc1,–,–,–,–
N/C(=N\OC(=O)c1cccc(Cn2cc(C(F)(F)F)ccc2=O)c1)c1ccccc1,·,–,–,–
COc1cc(NC(=O)c2csc(N)n2)cc(C(=O)Nc2cccc(C(F)(F)F)c2)c1,·,·,79.4,·
Cc1ccc(NC(=O)Nc2ccc(Cl)cc2)c(Br)c1,–,–,86.0,–
COc1ccc(-c2nc(NC(=O)c3n[nH]c(=O)c4ccccc34)sc2C)cc1,–,–,99.8,–
CC(/C=C1\SC(=O)N(CC(=O)Nc2cccc(O)c2)C1=O)=C\c1ccccc1,–,–,95,–
S=C(NCc1ccco1)N1CCN(c2ccc(Cl)cc2)CC1,–,–,–,–
O=C(CSc1nc2c([nH]c3ccccc32)c(=O)n1-c1ccc(F)cc1)NCc1ccco1,–,–,–,–
SMILES,Hsp70 act,S1P4 antagonist,CHOP inh,S1P4 ag
COc1cc(/C=N/N=C(/N)c2nonc2N)cc(Br)c1OCc1cccc(C)c1,–,–,71,–
O=[N+]([O-])c1ccc(O)c(-c2nc(-c3ccccc3)c(-c3cccs3)[nH]2)c1,–,–,85,–
CC(C)CCCNc1nc(N2CCOCC2)nc(N2CCOCC2)n1,–,–,–,–
COc1ccc(CCNC(=O)c2cc(C(=O)c3cc(Cl)ccc3O)cn(CCc3ccc(OC)cc3)c2=O)cc1,–,–,–,–
COc1ccc(-n2cc(-c3ccc(OC)c(OC)c3)[nH]c2=S)cc1,–,–,–,–
CC(C)c1nc(Cl)c(C#N)c2c1CCCC2,–,–,84.5,–
CCCCc1oc2ccccc2c1C(=O)c1cc(I)c(OCCN(CC)CC)c(I)c1,–,–,86.1!,–
Cc1ccc(C2NC(c3ccc(C)cc3)C(C)C(=NO)C2C)cc1 (stereo unspecified),–,–,84,–
O=C(COc1ccc(Br)cc1Cl)NC(=O)NCc1ccccc1,–,–,80,–
N=c1sccn1CC(=O)N1N=C(c2ccc(Cl)cc2)CC1c1ccco1 (stereo unspecified),–,–,–,–
Oc1cccc(/C=N/Nc2cc(N3CCCC3)nc(N3CCCC3)n2)c1,–,–,79,–
O=C(Nc1ccc(Br)c(C(F)(F)F)c1)c1ccccc1,–,–,–,–
Cn1nc(/C=C/c2ccccc2)ccc1=O,–,–,–,–
O=C(Nc1ccc(N2CCN(C(=O)c3ccc(Cl)cc3)CC2)cc1)c1ccc(Br)o1,–,–,76.7,–
CC(C)(Oc1ccc(Cl)cc1)C(=O)OCC(=O)Nc1ncc(Cl)cc1Cl,–,–,75,–
N#CC(C#N)=c1ccc2c(c1)N1C3=C(CCCC3)CC3CCCCC31N=2 (stereo unspecified),–,–,–,–
O=C(CNC(=O)c1ccccc1)OCc1cccc([N+](=O)[O-])c1,–,–,–,–
CCCc1c(C)c2cc(C)ccc2[nH]c1=O,–,–,–,–

# Screens: PubChem, several laboratories
